Records with an inconclusive call do not appear. Activity calls are given as the source filed them. Calls come from the whole dose curve; as a rule, active = well fitted curve in the direction sought with a large enough effect; inconclusive = small, poorly fitted or top-dose-only effect, or another doubt; inactive = no such curve, though single readings can be large; an effect the other way counts as inactive or inconclusive.
Tests used:
[1] = Quantitative highthroughput screen to assess conditional lethalithy of NOMO1 cells grown in RPMI1640 with untreated serum (RPMI+s) (AID 1963876); conditions: NOMO1 AML cells in RPMI+serum, CellTiter-Glo viability, 48 h; series mostly up to 45.8 µM; note: nearly all actives have a fitted effect of over 35% in size; note: potency is the fitted concentration of half-maximal effect;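 for viability: 100% = DMSO wells and 0% = empty wells without cells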
How it was run: (§1)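 Each medium arm—HPLM with 10% dialyzed FBS, or RPMI1640 with 5 mM glucose and 10% untreated or dialyzed FBS—was screened against an 11-point, 3-fold compound titration for 48 h at 37 °C, with CellTiter-Glo luminescence as endpoint.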

[2] = Quantitative highthroughput screen to assess conditional lethalithy of NOMO1 cells grown in RPMI1640 with dialyzed fetal bovine serum (RPMI+ds) (AID 1963877); conditions: NOMO1 in RPMI+dialyzed FBS viability, ATP luminescence, 48 h; series mostly up to 45.8 µM; note: nearly all actives have a fitted effect of over 30% in size; note: potency is the fitted concentration of half-maximal effect;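 for viability: 100% = DMSO control wells and 0% = empty wells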
How it was run: as §1

[3] = Quantitative highthroughput screen to assess conditional lethalithy of NOMO1 cells grown in Human Plasma-Like Medium with dialyzed fetal bovine serum (HPLM+ds) (AID 1963878); conditions: NOMO1 AML cells in HPLM+ds, CellTiter-Glo viability, 48 h; series mostly up to 45.8 µM; note: nearly all actives have a fitted effect of over 35% in size; note: potency is the fitted concentration of half-maximal effect;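 for viability: 100% = DMSO wells and 0% = empty wells on each plate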
How it was run: as §1

[4] = Quantitative highthroughput screen to assess conditional lethalithy of P12 Ichikawa cells grown in Human Plasma-Like Medium with dialyzed fetal bovine serum (HPLM+ds) (AID 1963879); conditions: ATP luminescence, 48 h; Potency: viability; series mostly up to 45.8 µM; note: nearly all actives have a fitted effect of over 35% in size; note: potency is the fitted concentration of half-maximal effect
How it was run: as §1

[5] = Quantitative highthroughput screen to assess conditional lethalithy of P12 Ichikawa cells grown in RPMI1640 with dialyzed fetal bovine serum (RPMI+ds) (AID 1963880); conditions: ATP luminescence, 48 h; Potency: P12-Ichikawa viability; series mostly up to 45.8 µM; note: nearly all actives have a fitted effect of over 35% in size; note: potency is the fitted concentration of half-maximal effect;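 for viability: 100% = DMSO wells and 0% = empty wells on each plate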
How it was run: as §1

[6] = Quantitative highthroughput screen to assess conditional lethalithy of SEM cells grown in Human Plasma-Like Medium with dialyzed fetal bovine serum (HPLM+ds) (AID 1963882); conditions: SEM B-ALL cells in HPLM+ds, CellTiter-Glo viability, 48 h; series mostly up to 45.8 µM; note: nearly all actives have a fitted effect of over 35% in size; note: potency is the fitted concentration of half-maximal effect
How it was run: as §1

[7] = Quantitative highthroughput screen to assess conditional lethalithy of SEM cells grown in RPMI1640 with unreated serum (RPMI+s) (AID 1963883); conditions: SEM B-ALL cells, CellTiter-Glo viability, 48 h; series mostly up to 45.8 µM; note: nearly all actives have a fitted effect of over 35% in size; note: potency is the fitted concentration of half-maximal effect;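 for viability: 100% = DMSO wells and 0% = empty wells without cells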
How it was run: as §1

[8] = Quantitative highthroughput screen to assess conditional lethalithy of SEM cells grown in RPMI1640 with dialyzed fetal bovine serum (RPMI+ds) (AID 1963884); conditions: SEM B-ALL cells, RPMI+dialyzed FBS, CellTiter-Glo viability, 48 h; series mostly up to 45.8 µM; note: nearly all actives have a fitted effect of over 35% in size; note: potency is the fitted concentration of half-maximal effect;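 for viability: 100% = DMSO control wells and 0% = empty wells without cells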
How it was run: as §1

[9] = Cellular viability qHTS for adrenocortical cancer (ACC) cell line SW-13 (AID 1963989); conditions: SW-13 ACC cells viability, CellTiter-Glo, 48 h; activity (max response): stronger effect = lower value;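 note: cells grown in serum-free medium with ITS supplement; % is set by controls: 0 for no effect and ±100 for the full control effect; nearly all actives have a fitted effect of over 65% in size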
How it was run: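 Luminescent ATP read-out (CellTiter-Glo, 20 min at room temperature) measured metabolically competent SW-13 cells after 48 h compound treatment. Final concentrations spanned up to 46 uM; bortezomib served as positive control.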

[10] = Cellular viability qHTS for adrenocortical cancer (ACC) cell line NCI-H295R (AID 1963990); conditions: CellTiter-Glo ATP luminescence, 48 h; series mostly up to 46.1 µM;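 note: 0% = DMSO only wells and -100% = full killing with cytotoxic reference compound; nearly all actives have a fitted effect of over 60% in size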
How it was run: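 IC50 and maximal efficacy derive from four-parameter logistic modelling of titration curves, with reads scaled between DMSO-only wells (0%) and doxorubicin hydrochloride (100% inhibition). Compounds spanned up to 46 uM over 48 h.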

[11] = Quantitative highthroughput screen to assess conditional lethalithy of P12 Ichikawa cells grown in RPMI1640 with untreated serum (RPMI+s) (AID 1963881); conditions: ATP luminescence, 48 h; Potency: viability; series mostly up to 45.8 µM
How it was run: as §1

Cc1ccc2c(c1)c1c(n2CCc2ccc(C)nc2)CCN(C)C1
inactive: Potency [1] | Potency [2] | Potency [3] | Potency [4] | Potency [5] | Potency [6] | Potency [7] | Potency [8]

Clc1ccc(CCC(Cn2ccnc2)Sc2c(Cl)cccc2Cl)cc1 (stereo unspecified)
inactive: Potency [1] | Potency [2] | Potency [3] | Potency [4] | Potency [5] | Potency [6]

O=c1c(O)c(-c2ccc(O)cc2)oc2cc(O)cc(O)c12
inactive: Potency [1] | Potency [2] | Potency [3] | Potency [4] | Potency [5] | Potency [6] | activity (max response) [9] -9.76% | Potency [10]

COc1cccc2c1C(=O)c1c(O)c3c(c(O)c1C2=O)C[C@@](O)(C(=O)CO)C[C@H]3O[C@H]1C[C@H](N)[C@H](O)[C@H](C)O1
active: Potency [1] 2.96 µM | Potency [2] 2.96 µM | Potency [3] 2.35 µM | Potency [4] 1.66 µM | Potency [11] 1.32 µM | Potency [6] 0.469 µM | Potency [7] 0.418 µM | Potency [8] 0.372 µM

Cn1cc(C=C2C(=O)Nc3cccnc32)c2ccccc21
inactive: Potency [3]
active: Potency [1] 7.43 µM | Potency [2] 9.35 µM | Potency [4] 9.35 µM | Potency [11] 23.5 µM

CC(=O)Nc1cccc(-n2c(=O)n(C3CC3)c(=O)c3c(Nc4ccc(I)cc4F)n(C)c(=O)c(C)c32)c1
active: Potency [1] 0.332 µM | Potency [2] 0.209 µM | Potency [3] 0.235 µM | Potency [4] 2.64 µM | Potency [5] 4.69 µM | Potency [11] 3.72 µM | Potency [8] 1.87 µM
inactive: Potency [10]

CCOc1cc2ncc(C#N)c(Nc3ccc(OCc4ccccn4)c(Cl)c3)c2cc1NC(=O)C=CCN(C)C
active: Potency [1] 0.526 µM | Potency [2] 0.935 µM | Potency [3] 0.332 µM | Potency [4] 0.59 µM | Potency [5] 1.05 µM | Potency [6] 0.332 µM | Potency [7] 0.148 µM | Potency [8] 0.296 µM
